Screening results deposited in PubChem by several laboratories.
KLF5 inhibitor = inhibitors of KLF5 expression; actives 0.23% (n = 290,000); DLD-1 KLF5 promoter-luciferase reporter, luminescence; inhibition, % at 5 µM;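 active means inhibition above a per-plate limit of that plate's mean compound inhibition plus 3 SD, cut at about 60% in these data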;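 further: higher means less KLF5 promoter-driven luciferase light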
Jurkat NFkB inh = inhibitors of the PMA/ionomycin-induced NF-kB reporter in Jurkat cells. PMA/ionomycin-induced NF-kB luciferase reporter, luminescence. inhibition, % at 4 µM. actives 0.53% (n = 330,000). AID 435003; in the data active means inhibition above about 50%
Mdm2 MdmX PPI = inhibitors of human Mdm2/MdmX interaction. O15151+Q00987. SaOS-2 split-luciferase Mdm2/MdmX complementation, luminescence. inhibition, % at 8 µM. actives 3% (n = 330,000);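 active means inhibition of at least 50% at 8 µM in the primary screen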
Target sequence (O15151 whole entry, looked up): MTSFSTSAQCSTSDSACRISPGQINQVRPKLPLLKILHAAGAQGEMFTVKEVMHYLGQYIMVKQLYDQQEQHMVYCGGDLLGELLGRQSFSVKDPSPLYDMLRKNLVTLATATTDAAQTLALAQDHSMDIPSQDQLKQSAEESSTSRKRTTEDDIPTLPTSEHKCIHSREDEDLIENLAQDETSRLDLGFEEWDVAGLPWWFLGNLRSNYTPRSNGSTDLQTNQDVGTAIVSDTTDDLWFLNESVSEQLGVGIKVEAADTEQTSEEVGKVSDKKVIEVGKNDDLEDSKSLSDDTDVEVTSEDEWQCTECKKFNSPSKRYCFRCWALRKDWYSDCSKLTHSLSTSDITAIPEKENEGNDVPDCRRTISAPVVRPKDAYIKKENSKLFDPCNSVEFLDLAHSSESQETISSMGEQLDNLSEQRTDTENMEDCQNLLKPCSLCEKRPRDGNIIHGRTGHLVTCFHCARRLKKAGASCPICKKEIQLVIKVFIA
Target sequence (Q00987 whole entry, looked up): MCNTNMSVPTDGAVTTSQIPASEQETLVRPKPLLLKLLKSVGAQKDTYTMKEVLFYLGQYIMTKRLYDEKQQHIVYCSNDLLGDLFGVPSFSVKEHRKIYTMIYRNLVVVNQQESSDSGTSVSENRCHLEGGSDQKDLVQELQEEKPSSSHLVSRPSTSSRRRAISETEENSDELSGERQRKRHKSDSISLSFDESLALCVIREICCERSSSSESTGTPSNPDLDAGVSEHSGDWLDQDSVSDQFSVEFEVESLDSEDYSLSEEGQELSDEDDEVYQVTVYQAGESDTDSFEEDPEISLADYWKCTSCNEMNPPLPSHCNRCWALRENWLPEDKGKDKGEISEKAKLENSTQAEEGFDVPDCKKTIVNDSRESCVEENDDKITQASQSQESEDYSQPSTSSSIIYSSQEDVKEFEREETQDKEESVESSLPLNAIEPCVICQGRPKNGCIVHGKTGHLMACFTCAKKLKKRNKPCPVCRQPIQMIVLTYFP
697 NFkB inh = inhibitors of the PMA/ionomycin-induced NF-kB reporter in 697 B cells; AID 435022; inhibition, % at 4 µM; actives 0.33% (n = 330,000); 697 B-cell NF-kB luciferase reporter, 16 h; in the data active means inhibition above about 35%
Gli-Sufu antag = antagonists of Gli-Sufu signaling | AID 588413 | Sufu-KO-LIGHT fibroblasts, Gli luciferase reporter luminescence | inhibition, % at 5 µM | actives 0.74% (n = 340,000);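 active means inhibition above about 55%, limit read from the data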
aSyn UTR inh = MLPCN primary screen, SNCA 5' untranslated region; alpha-synuclein 5'UTR reporter, inhibitor activity; inhibition, % (tested at 7.5 µM); actives 0.82% (n = 300,000); AID 1813; in the data active means inhibition above about 60%;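 further: H4 neuroglioblastoma cells stably carrying SNCA 5'UTR luciferase fusion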
Mdm2-MdmX conf = human Mdm2/MdmX binding inhibition, confirmed. inhibition, % at 8 µM. shares compounds with Mdm2 MdmX PPI. actives 55% (n = 10,000). luminescent assay. AID 489028; in the data active means inhibition above about 40%
Full FLuc ctr = full-length luciferase inhibition in Mdm2/MdmX counter-screen. SaOS-2 full-length luciferase counterscreen, luminescence. shares compounds with Mdm2 MdmX PPI. inhibition, % at 8 µM. actives 77% (n = 6,200);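 active means mean inhibition at 8 µM reaching about 37%, which flags the compound as non-specific, limit read from the data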;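 further: p53-null SaOS-2 cells with luciferase driven by a doxycycline-inducible promoter; compound on cells about two nights before reading with doxycycline added after day one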
Of the large screens only hits and unclear results are named; the others gave an inactive call (follow-up assays come after a bar, where shown). Shown are actives, neighbours in structure and some others; about 4.1% of the full set was active somewhere.

Cc1cc(NC(=O)CSc2nc3c(sc4ccccc43)c(=O)n2CCc2ccccc2)n[nH]1	Mdm2 MdmX PPI 62.1 | Mdm2-MdmX conf inactive
O=S(=O)(Nc1ccccn1)c1ccc(Cl)c2ccccc12	none
COc1ccccc1NS(=O)(=O)c1cccc(-n2c(O)c(C=Nc3ccccc3C(=O)O)c3ccccc3c2=O)c1	Mdm2 MdmX PPI 54 | Mdm2-MdmX conf 59 | Full FLuc ctr 70
Cc1ccc(SCC(=O)OCc2csc(CC(=O)Nc3ccccc3C)n2)cc1C	none (no result: KLF5 inhibitor, aSyn UTR inh)
COCc1cc(C)n(CC(=O)Nc2cc(C)cc(C)c2)c(=O)c1C#N	none
O=C(CCCN1C(=O)/C(=C\c2ccccc2)SC1=S)Nc1cccc(C(=O)O)c1	none
COc1ccc(-c2nn(CC(=O)NCCc3ccccc3)c(=S)n2C)cc1	none
Cc1cc(C)n2[nH]c(=O)c(N=Nc3ccc(S(N)(=O)=O)cc3)c2n1	none
CCCN(CCC)c1nc2ccccc2n2c(C)nnc12	none
CC(C)C[C@H](CO)N(Cc1ccccc1)S(=O)(=O)N(Cc1ccccc1)[C@@H](CO)CC(C)C	Mdm2 MdmX PPI 91 (no result: KLF5 inhibitor, aSyn UTR inh) | Mdm2-MdmX conf inactive
CCCC(=O)NC(c1ccc2c(c1)OCO2)c1cc(Cl)c2cccnc2c1O (centres undefined)	Mdm2 MdmX PPI 76.4, aSyn UTR inh 80.4 | Mdm2-MdmX conf 71.8 | Full FLuc ctr inactive
CCCCn1c(N)c(N(CCOC)C(=O)c2ccc(-c3ccc(C(C)=O)cc3)o2)c(=O)[nH]c1=O	none (no result: KLF5 inhibitor)
COc1ccc2c(CC(=O)Nc3ncc(C)s3)coc2c1	Mdm2 MdmX PPI 66 | Mdm2-MdmX conf 66 | Full FLuc ctr active
Cc1ccc2nc(NC(=O)C3CCN(S(=O)(=O)c4cccs4)CC3)sc2c1	none
CO/N=C/c1cccn1-c1nccc(N(C)C)c1C#N	none
C[C@]12C(=O)N(c3ccc(C(F)(F)F)cc3)C(=O)N1[C@@H]1c3ccccc3OC[C@@H]1[C@H]2c1ccccc1	Mdm2 MdmX PPI 50 | Mdm2-MdmX conf 50 | Full FLuc ctr 74
COc1ccc(Oc2c(Cl)cnn(-c3ccc(Cl)c(Cl)c3)c2=O)cc1	Mdm2 MdmX PPI 85, aSyn UTR inh 73 | Mdm2-MdmX conf inactive
CC(=O)Nc1ccc(Nc2ccc3c4c(cc(=O)n3C)-c3ccccc3C(=O)c24)cc1	Mdm2 MdmX PPI 59 | Mdm2-MdmX conf inactive
C[C@@H](NC(=O)c1[nH]cnc1C(=O)Nc1ccc(Cl)cc1)c1ccccc1	Mdm2 MdmX PPI 60 (no result: KLF5 inhibitor, aSyn UTR inh) | Mdm2-MdmX conf 45 | Full FLuc ctr 62
Cc1ccccc1NC(=S)N/N=C/c1ccc(O)cc1O	none
CC1CCCCC1NC(=O)CN1C(=O)NC(Cc2ccccc2)(Cc2ccccc2)C1=O (centres undefined)	none
O=C(NC1CCCCC1)c1sc(=S)n2c1[nH]c(=O)c1ccccc12	Mdm2 MdmX PPI 70 | Mdm2-MdmX conf inactive
COc1ccc(NC(=O)c2cc(-c3ccc4c(c3)OCO4)on2)cc1OC	Mdm2 MdmX PPI 67.9 | Mdm2-MdmX conf 44.8 | Full FLuc ctr 97.1
CCCCN1C(=O)C(=O)c2cc(Cl)ccc21	Mdm2 MdmX PPI 54 (no result: KLF5 inhibitor, aSyn UTR inh) | Mdm2-MdmX conf inactive
c1ccc2c(c1)Cn1c-2nc2ccccc21	none
COc1cccc(NS(=O)(=O)c2ccc(C)c(C(=O)N3CCCCC3)c2)c1	none
Cc1cc2cc(C#N)c(SCC(=O)Nc3nonc3C)nc2cc1C	Mdm2 MdmX PPI 69 | Mdm2-MdmX conf inactive
CCc1ccc(/C=C/C(=O)c2cc(Br)ccc(=O)c2O)cc1	Mdm2 MdmX PPI 52, aSyn UTR inh 72 | Mdm2-MdmX conf inactive | Full FLuc ctr 40
Cc1cccc(-c2nnn(Cc3nnc(NC(=O)c4ccccc4)s3)n2)c1	Mdm2 MdmX PPI 71.1 | Mdm2-MdmX conf inactive
